Legend:
[1] = target: Calcium/calmodulin-dependent protein kinase type 1 (Homo sapiens) (UniProt Q14012); settings: at 1 µM
[2] = target: Calcium/calmodulin-dependent protein kinase type 1 (Homo sapiens) (UniProt Q14012); settings: at 10 µM
[3] = target: Calcium/calmodulin-dependent protein kinase type II subunit beta (Homo sapiens) (UniProt Q13554); settings: at 1 µM
[4] = target: Calcium/calmodulin-dependent protein kinase type II subunit beta (Homo sapiens) (UniProt Q13554); settings: at 10 µM
[5] = target: Calcium/calmodulin-dependent protein kinase type II subunit gamma (Homo sapiens) (UniProt Q13555); settings: at 1 µM
[6] = target: Calcium/calmodulin-dependent protein kinase type II subunit gamma (Homo sapiens) (UniProt Q13555); settings: at 10 µM
[7] = target: Calcium/calmodulin-dependent protein kinase type II subunit delta (Homo sapiens) (UniProt Q13557); settings: at 1 µM
[8] = target: Calcium/calmodulin-dependent protein kinase type II subunit delta (Homo sapiens) (UniProt Q13557); settings: at 10 µM
[9] = target: T1, Calcium/calmodulin-dependent protein kinase type IV (Homo sapiens) (UniProt Q16566); settings: at 1 µM
T1 sequence (whole entry): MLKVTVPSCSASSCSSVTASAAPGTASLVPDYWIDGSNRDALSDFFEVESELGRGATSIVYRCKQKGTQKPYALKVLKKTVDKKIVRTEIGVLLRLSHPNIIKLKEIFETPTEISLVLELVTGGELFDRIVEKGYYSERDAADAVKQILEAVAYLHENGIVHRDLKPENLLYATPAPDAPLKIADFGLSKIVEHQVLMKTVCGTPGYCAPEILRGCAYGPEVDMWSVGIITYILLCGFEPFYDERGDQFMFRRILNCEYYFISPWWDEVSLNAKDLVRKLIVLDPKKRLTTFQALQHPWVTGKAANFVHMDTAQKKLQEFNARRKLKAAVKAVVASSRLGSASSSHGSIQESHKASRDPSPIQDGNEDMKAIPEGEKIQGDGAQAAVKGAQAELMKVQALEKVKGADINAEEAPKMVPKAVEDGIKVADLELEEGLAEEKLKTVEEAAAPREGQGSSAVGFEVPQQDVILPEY

[10] = target: T1, Calcium/calmodulin-dependent protein kinase type IV (Homo sapiens); settings: at 10 µM
[11] = target: Death-associated protein kinase 1 (Homo sapiens) (UniProt P53355); settings: at 10 µM
[12] = target: Death-associated protein kinase 2 (Homo sapiens) (UniProt Q9UIK4); settings: at 1 µM
[13] = target: Death-associated protein kinase 2 (Homo sapiens) (UniProt Q9UIK4); settings: at 10 µM
[14] = target: T2, Serine/threonine-protein kinase DCLK2 (Homo sapiens) (UniProt Q8N568); settings: at 1 µM
T2 sequence (whole entry): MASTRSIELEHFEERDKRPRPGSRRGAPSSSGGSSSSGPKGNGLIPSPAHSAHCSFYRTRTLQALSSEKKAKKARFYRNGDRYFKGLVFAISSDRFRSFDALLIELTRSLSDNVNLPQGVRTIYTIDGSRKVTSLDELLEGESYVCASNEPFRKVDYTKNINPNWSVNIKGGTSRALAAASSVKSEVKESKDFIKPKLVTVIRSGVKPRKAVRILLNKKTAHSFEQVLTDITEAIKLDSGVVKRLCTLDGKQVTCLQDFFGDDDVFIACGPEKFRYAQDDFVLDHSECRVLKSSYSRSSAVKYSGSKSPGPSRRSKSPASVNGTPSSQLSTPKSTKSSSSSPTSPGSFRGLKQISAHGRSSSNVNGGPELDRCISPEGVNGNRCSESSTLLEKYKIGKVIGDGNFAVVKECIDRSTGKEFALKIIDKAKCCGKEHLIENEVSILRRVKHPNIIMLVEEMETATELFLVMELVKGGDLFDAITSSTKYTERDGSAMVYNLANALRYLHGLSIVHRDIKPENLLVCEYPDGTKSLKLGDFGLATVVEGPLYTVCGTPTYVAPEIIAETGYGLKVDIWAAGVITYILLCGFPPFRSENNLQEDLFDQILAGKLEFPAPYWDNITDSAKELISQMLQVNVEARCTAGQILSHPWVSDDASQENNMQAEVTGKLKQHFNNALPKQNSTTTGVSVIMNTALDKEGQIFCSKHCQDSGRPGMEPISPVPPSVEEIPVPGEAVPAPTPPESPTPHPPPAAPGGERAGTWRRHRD

[15] = target: T2, Serine/threonine-protein kinase DCLK2 (Homo sapiens); settings: at 10 µM
[16] = target: T3, Discoidin domain-containing receptor 2 (Homo sapiens) (UniProt Q16832); settings: at 1 µM
T3 sequence (whole entry): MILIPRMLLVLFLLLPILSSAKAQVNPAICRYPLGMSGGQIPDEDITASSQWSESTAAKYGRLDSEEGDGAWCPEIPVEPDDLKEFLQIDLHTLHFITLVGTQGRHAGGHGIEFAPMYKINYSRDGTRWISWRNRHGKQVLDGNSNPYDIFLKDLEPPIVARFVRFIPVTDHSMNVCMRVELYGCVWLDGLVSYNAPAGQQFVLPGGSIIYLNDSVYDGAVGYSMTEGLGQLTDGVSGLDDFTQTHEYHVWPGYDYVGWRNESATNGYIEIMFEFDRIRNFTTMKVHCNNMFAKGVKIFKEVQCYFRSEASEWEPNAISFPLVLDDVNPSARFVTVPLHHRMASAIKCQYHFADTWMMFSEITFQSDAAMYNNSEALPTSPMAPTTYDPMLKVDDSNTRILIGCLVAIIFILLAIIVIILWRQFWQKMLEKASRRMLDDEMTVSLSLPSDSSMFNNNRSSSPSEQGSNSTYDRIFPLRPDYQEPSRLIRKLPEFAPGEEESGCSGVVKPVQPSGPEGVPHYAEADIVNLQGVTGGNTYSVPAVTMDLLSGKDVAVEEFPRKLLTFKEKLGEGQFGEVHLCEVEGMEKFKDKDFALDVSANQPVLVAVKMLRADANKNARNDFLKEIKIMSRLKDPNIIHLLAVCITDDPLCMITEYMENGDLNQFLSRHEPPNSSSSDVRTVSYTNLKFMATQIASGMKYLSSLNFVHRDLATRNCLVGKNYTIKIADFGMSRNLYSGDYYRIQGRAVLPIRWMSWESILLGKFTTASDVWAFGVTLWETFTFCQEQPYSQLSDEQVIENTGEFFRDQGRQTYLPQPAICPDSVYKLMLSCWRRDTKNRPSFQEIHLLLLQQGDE

[17] = target: T3, Discoidin domain-containing receptor 2 (Homo sapiens); settings: at 10 µM
[18] = target: T4, Myotonin-protein kinase (Homo sapiens) (UniProt Q09013); settings: at 1 µM
T4 sequence (whole entry): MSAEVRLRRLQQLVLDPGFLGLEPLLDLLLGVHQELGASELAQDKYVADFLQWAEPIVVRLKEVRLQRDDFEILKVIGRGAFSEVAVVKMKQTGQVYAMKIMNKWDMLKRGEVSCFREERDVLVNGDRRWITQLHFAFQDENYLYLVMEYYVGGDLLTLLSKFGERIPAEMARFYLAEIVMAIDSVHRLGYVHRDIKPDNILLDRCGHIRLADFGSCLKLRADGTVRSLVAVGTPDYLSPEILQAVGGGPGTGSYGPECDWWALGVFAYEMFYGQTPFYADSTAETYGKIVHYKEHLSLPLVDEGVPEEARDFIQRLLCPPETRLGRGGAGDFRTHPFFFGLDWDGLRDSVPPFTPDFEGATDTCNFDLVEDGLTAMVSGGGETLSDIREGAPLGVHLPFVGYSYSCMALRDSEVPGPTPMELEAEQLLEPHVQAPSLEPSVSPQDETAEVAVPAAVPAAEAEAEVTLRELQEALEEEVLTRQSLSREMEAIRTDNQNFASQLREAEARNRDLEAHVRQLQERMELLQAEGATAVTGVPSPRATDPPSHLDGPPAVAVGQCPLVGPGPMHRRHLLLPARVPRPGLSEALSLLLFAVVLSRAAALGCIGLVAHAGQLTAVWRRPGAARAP

[19] = target: T4, Myotonin-protein kinase (Homo sapiens); settings: at 10 µM
[20] = target: T5, Serine/threonine-protein kinase 17A (Homo sapiens) (UniProt Q9UEE5); settings: at 1 µM
T5 sequence (whole entry): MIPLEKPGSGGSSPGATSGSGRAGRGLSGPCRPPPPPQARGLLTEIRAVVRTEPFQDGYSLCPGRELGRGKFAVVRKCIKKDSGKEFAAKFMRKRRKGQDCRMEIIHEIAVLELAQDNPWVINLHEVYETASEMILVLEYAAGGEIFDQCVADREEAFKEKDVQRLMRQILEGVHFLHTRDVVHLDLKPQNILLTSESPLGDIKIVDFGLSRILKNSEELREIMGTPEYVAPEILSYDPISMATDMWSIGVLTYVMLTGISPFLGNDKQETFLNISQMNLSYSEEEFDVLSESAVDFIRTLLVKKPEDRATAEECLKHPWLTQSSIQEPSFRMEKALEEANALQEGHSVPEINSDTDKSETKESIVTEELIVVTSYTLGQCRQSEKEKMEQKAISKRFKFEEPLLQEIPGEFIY

Sequence of Calcium/calmodulin-dependent protein kinase type II subunit beta (Homo sapiens) (Q13554 whole entry): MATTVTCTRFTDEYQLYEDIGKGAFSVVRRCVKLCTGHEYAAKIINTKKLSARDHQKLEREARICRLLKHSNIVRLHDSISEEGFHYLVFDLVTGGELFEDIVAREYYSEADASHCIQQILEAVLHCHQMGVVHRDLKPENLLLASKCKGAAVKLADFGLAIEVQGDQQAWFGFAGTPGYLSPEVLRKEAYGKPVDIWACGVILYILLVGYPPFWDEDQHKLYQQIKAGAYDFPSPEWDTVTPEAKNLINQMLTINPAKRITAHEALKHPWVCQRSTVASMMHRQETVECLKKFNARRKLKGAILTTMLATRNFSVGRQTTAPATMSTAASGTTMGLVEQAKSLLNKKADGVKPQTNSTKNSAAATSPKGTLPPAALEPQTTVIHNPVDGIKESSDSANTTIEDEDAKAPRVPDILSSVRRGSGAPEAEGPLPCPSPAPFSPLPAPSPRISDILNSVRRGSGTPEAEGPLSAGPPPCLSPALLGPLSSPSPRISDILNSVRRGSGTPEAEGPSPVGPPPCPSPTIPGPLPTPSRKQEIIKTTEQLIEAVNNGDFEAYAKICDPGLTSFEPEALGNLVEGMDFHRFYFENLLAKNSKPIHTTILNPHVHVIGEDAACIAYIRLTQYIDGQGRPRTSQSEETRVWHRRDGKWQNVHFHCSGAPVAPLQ
Sequence of Calcium/calmodulin-dependent protein kinase type II subunit gamma (Homo sapiens) (Q13555 whole entry): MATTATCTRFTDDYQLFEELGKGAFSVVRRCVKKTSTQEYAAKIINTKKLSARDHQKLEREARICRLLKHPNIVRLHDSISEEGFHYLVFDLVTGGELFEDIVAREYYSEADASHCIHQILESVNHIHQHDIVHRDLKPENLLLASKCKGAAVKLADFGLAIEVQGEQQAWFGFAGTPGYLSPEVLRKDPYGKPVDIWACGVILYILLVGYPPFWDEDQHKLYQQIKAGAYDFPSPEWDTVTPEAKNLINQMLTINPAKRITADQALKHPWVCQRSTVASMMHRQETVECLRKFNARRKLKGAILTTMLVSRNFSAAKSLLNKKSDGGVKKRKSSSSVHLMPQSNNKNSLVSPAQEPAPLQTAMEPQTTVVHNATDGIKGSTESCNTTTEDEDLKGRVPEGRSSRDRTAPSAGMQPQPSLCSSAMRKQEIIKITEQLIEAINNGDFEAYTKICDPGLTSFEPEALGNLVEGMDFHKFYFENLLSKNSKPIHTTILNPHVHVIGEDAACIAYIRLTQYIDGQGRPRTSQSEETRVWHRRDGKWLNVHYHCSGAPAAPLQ
Sequence of Death-associated protein kinase 2 (Homo sapiens) (Q9UIK4 whole entry, looked up): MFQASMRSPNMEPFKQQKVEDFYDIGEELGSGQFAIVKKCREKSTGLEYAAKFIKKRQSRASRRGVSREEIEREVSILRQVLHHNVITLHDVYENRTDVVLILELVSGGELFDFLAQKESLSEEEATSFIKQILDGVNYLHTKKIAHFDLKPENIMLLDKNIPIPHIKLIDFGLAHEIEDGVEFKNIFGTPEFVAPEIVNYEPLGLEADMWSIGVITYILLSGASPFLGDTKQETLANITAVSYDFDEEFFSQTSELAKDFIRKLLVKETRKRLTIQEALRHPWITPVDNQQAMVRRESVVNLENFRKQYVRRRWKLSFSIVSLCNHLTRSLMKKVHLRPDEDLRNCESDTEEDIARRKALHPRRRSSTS
Sequence of Calcium/calmodulin-dependent protein kinase type II subunit delta (Homo sapiens) (Q13557 whole entry): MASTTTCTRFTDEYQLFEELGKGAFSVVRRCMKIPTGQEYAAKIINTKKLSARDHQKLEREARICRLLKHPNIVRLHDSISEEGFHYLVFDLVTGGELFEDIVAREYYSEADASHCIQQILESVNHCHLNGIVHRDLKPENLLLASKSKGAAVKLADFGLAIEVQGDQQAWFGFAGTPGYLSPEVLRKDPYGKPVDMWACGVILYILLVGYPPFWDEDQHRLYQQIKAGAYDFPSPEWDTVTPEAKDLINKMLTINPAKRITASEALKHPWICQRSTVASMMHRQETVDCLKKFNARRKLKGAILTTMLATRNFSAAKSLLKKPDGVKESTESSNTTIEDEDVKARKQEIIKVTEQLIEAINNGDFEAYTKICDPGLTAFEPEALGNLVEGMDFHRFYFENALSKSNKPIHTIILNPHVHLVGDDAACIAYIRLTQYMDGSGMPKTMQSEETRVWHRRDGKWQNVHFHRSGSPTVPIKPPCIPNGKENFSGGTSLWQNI
Sequence of Calcium/calmodulin-dependent protein kinase type 1 (Homo sapiens) (Q14012 whole entry, looked up): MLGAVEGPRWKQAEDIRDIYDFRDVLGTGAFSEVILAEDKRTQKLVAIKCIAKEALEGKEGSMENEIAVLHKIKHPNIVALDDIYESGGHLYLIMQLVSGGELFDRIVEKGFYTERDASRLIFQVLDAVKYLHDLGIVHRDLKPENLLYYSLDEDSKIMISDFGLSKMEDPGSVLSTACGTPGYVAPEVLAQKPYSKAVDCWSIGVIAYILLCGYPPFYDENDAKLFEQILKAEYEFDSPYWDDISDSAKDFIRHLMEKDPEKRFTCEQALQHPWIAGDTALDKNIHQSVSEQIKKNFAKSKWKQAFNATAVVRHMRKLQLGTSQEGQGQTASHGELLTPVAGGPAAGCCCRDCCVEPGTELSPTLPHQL
Sequence of Death-associated protein kinase 1 (Homo sapiens) (P53355 whole entry, looked up): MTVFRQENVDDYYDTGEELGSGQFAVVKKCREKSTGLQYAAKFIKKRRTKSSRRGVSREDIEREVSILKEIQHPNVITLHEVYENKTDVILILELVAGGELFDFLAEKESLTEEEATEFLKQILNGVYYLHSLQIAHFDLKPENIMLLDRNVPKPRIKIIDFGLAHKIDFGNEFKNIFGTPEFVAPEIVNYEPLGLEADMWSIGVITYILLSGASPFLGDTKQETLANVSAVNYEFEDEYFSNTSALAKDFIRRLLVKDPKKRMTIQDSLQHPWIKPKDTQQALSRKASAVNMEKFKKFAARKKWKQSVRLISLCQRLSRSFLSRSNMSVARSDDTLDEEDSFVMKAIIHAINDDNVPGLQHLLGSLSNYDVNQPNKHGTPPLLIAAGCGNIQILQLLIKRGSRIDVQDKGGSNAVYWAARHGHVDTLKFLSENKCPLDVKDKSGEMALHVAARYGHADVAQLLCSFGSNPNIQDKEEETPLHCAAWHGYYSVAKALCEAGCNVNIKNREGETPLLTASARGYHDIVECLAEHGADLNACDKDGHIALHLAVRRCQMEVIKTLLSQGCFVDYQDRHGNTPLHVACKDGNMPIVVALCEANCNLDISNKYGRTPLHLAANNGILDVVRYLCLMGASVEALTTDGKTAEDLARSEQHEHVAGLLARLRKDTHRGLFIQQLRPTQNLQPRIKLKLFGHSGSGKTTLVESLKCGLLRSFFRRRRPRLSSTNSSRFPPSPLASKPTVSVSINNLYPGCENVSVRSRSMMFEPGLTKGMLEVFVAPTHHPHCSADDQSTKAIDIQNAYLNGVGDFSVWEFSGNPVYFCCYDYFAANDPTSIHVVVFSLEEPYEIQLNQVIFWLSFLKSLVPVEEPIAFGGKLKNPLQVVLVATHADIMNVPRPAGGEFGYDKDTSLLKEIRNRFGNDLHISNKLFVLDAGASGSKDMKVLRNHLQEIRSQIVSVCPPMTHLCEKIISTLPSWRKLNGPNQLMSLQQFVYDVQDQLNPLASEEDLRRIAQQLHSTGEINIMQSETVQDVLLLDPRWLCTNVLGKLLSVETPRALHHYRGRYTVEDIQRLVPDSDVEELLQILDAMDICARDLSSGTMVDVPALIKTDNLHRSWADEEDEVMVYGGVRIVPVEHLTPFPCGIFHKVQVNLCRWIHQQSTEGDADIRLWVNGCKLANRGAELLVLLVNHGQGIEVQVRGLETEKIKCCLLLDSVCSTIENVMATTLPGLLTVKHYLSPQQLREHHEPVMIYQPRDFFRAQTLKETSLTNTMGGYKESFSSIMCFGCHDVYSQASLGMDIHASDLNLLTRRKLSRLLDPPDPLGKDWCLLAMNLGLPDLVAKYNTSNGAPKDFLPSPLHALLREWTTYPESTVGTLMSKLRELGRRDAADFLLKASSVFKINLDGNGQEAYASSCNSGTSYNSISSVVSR

| SMILES | residual activity [1] [%] | residual activity [2] [%] | residual activity [3] [%] | residual activity [4] [%] | residual activity [5] [%] | residual activity [6] [%] | residual activity [7] [%] | residual activity [8] [%] | residual activity [9] [%] | residual activity [10] [%] | residual activity [11] [%] | residual activity [12] [%] | residual activity [13] [%] | residual activity [14] [%] | residual activity [15] [%] | residual activity [16] [%] | residual activity [17] [%] | residual activity [18] [%] | residual activity [19] [%] | residual activity [20] [%] |
| --- | --- | --- | --- | --- | --- | --- | --- | --- | --- | --- | --- | --- | --- | --- | --- | --- | --- | --- | --- | --- |
| CC(C)n1cnc2c(NCc3ccccc3)nc(NCCCO)nc21 | 80 | 68 | 84 | 66 | 94 | 59 | 86 | 58 | 112 | 90 | 82 | 101 | 92 | 100 | 102 | 87 | 91 | 94 | 87 | 107 |
| Cc1cncc2cccc(S(=O)(=O)N3CCCN(C(=O)CN)C[C@H]3C)c12 | 97 | 63 | 76 | 49 | 95 | 64 | 98 | 60 | 91 | 22 | 85 | 90 |  | 66 | 35 | 126 | 94 |  |  |  |
| COc1cc2ncnc(Nc3ccc(O)c(Br)c3)c2cc1OC | 104 | 61 | 73 | 62 | 68 | 18 | 79 | 28 | 122 | 67 | 76 |  | 77 | 73 | 96 | 90 | 55 | 105 | 116 | 77 |

— ChEMBL document CHEMBL2218924, “A broad activity screen in support of a chemogenomic map for kinase signalling research and drug discovery” (Biochem J, 2013)
